# In article PMC7862700, “An all-to-all approach to the identification of sequence-specific readers for epigenetic DNA modifications on cytosine”:
# Legend:
# Assay in all cases: DAPPL (digital affinity profiling via proximity ligation, sequencing); 10 mM Tris-HCl pH 7.5, 50 mM NaCl, 1 mM DTT, 4% glycerol, room temperature, 30 min; GST-TFs on glutathione beads, 16-mer random dsDNA library, 0.1% formaldehyde crosslink after washing; high values mean tight binding
# FLI1 = biological target: T1, FLI1 (Homo sapiens, UniProt Q01543 1-452); settings: protein: recombinant; tags: N-terminal GST; dsDNA, one strand shown
# T1 sequence: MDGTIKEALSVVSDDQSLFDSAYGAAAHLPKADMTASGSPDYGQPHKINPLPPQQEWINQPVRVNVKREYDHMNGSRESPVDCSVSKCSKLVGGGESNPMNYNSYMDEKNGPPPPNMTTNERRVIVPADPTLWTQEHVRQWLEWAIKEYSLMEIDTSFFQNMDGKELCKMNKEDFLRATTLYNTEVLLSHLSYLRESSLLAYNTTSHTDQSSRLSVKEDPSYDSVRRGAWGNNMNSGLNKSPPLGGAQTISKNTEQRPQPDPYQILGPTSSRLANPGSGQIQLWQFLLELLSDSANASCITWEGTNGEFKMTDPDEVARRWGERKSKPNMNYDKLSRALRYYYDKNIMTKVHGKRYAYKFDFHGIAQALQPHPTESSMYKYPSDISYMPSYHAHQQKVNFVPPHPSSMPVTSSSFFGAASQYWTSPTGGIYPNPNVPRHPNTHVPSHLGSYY
# How it was run: (§1)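 In yeast, human transcription factors were expressed with a GST fusion, then pulled down on glutathione beads and given DNA barcodes. Pooled with a tag-only sample, they were exposed to 200 nmole of a 16-mer random double-stranded DNA library (Tris/NaCl/DTT/glycerol buffer, room temperature, 30 min), washed, crosslinked with 0.1% formaldehyde, proximity-ligated using BsaI/T4 ligase for 1 h at 37 °C, PCR-amplified and read on an Illumina NextSeq500. Each hexamer's frequency of reads for a factor, divided by the matching frequency for the tag-only sample, gives the binding signal.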
# ELK1 = biological target: T2, ELK1 (Homo sapiens, UniProt P19419 1-428); settings: protein: recombinant; tags: N-terminal GST; dsDNA, one strand shown
# T2 sequence: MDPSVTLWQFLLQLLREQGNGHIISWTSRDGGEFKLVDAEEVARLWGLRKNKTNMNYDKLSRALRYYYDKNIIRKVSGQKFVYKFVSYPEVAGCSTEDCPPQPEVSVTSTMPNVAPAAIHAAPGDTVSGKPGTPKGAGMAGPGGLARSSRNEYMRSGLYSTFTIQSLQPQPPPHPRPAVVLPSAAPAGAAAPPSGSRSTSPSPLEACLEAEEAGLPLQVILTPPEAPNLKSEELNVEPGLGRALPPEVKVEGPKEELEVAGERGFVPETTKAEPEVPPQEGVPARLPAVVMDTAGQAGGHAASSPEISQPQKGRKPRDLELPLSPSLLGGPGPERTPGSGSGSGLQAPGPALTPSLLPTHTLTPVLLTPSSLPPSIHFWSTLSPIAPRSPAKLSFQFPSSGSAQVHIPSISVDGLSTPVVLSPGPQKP
# How it was run: as §1
# GABPA = biological target: T3, GABPA (Homo sapiens, UniProt Q06546 1-454); settings: protein: recombinant; tags: N-terminal GST; dsDNA, one strand shown
# T3 sequence: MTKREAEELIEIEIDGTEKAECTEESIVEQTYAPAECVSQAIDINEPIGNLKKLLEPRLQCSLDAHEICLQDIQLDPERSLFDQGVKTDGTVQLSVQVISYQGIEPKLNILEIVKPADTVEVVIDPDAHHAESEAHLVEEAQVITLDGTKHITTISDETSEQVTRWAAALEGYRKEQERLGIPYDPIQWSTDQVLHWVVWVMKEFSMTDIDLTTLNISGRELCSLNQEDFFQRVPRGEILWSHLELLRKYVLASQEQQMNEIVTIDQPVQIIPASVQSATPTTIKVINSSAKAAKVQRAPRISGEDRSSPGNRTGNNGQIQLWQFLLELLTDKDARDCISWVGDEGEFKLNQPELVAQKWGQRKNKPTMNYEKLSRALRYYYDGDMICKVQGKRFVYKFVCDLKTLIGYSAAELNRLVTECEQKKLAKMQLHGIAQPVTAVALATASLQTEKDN
# How it was run: as §1
# ERG = biological target: T4, ERG (Homo sapiens, UniProt P11308 1-479); settings: protein: recombinant; tags: N-terminal GST; dsDNA, one strand shown
# T4 sequence: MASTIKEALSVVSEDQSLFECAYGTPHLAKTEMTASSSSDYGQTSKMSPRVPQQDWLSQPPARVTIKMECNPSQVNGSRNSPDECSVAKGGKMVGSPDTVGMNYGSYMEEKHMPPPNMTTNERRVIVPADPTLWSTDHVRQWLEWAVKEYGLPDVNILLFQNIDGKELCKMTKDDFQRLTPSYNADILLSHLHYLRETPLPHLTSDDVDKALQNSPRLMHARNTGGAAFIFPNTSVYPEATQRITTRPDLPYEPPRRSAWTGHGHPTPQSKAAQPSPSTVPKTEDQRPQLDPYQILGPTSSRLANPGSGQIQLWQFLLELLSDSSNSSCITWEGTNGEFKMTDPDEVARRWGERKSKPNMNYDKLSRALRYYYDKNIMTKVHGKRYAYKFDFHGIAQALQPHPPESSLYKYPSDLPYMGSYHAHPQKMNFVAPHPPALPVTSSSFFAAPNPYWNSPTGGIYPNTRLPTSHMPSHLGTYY
# How it was run: as §1
# ELF1 = ELF1 (Homo sapiens, UniProt P32519 1-619); settings: protein: recombinant; tags: N-terminal GST; dsDNA, one strand shown
# Sequence of ELF1 (P32519 whole entry): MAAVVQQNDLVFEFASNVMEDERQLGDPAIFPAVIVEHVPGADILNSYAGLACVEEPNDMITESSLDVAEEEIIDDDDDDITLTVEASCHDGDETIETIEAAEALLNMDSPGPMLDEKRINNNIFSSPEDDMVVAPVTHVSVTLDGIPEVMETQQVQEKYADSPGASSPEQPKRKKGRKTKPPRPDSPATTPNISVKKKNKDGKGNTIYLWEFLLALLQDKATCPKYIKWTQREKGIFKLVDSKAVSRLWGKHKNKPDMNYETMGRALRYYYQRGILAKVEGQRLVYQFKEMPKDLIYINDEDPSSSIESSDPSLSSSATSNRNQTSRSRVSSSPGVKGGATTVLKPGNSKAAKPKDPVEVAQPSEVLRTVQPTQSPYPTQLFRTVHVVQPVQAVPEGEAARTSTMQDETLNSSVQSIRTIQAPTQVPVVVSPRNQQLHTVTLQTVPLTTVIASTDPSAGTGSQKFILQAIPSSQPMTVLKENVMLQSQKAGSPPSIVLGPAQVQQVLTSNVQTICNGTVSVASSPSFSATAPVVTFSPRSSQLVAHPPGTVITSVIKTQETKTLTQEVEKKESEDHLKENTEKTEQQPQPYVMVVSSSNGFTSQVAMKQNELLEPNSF
# How it was run: as §1
# EHF = biological target: T5, EHF (Homo sapiens, UniProt Q9NZC4 1-300); settings: protein: recombinant; tags: N-terminal GST; dsDNA, one strand shown
# T5 sequence: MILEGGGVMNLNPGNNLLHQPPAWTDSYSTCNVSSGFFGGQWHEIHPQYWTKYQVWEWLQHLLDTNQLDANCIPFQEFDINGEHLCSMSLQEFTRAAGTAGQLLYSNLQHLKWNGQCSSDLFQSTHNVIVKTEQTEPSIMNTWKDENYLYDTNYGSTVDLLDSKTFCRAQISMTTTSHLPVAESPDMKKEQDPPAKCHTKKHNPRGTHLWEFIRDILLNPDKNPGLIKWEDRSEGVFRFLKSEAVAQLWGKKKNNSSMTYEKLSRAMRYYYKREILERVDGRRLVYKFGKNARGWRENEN
# How it was run: as §1
# SPI1 = SPI1 (Homo sapiens, UniProt P17947 1-270); settings: protein: recombinant; tags: N-terminal GST; dsDNA, one strand shown
# How it was run: as §1
# SPIB = SPIB (Homo sapiens, UniProt Q01892 1-262); settings: protein: recombinant; tags: N-terminal GST; dsDNA, one strand shown
# Sequence of SPIB (Q01892 whole entry): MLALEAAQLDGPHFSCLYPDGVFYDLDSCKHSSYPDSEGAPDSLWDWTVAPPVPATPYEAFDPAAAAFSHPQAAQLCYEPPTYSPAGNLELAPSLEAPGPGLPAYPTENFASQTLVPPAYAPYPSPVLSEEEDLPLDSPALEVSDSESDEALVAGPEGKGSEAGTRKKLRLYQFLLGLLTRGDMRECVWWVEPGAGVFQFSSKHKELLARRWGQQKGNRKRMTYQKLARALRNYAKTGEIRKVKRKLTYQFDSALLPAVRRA
# How it was run: as §1
# ELK3 = biological target: T6, ELK3 (Homo sapiens, UniProt P41970 1-407); settings: protein: recombinant; tags: N-terminal GST; dsDNA, one strand shown
# T6 sequence: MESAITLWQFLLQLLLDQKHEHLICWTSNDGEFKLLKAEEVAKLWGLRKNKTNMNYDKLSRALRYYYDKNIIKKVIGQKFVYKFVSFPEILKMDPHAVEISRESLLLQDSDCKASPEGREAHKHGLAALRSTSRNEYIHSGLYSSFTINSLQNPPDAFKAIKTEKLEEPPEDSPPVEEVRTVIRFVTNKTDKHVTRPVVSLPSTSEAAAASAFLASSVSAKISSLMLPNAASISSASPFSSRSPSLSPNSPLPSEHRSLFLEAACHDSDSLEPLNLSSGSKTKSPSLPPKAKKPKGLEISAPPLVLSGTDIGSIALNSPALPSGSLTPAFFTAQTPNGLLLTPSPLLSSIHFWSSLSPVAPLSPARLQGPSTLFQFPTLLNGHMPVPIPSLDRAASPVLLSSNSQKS
# How it was run: as §1
# FEV = biological target: T7, FEV (Homo sapiens, UniProt Q99581 1-238); settings: protein: recombinant; tags: N-terminal GST; dsDNA, one strand shown
# T7 sequence: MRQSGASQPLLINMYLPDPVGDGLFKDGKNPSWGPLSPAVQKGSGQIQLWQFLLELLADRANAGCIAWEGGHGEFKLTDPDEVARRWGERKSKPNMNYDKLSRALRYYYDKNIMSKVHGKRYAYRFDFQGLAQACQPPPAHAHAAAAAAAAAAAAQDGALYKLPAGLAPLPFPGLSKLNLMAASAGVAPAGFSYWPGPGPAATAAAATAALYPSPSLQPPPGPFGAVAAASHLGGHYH
# How it was run: as §1
# ETV5 = ETV5 (Homo sapiens, UniProt P41161 1-510); settings: protein: recombinant; tags: N-terminal GST; dsDNA, one strand shown
# Sequence of ETV5 (P41161 whole entry): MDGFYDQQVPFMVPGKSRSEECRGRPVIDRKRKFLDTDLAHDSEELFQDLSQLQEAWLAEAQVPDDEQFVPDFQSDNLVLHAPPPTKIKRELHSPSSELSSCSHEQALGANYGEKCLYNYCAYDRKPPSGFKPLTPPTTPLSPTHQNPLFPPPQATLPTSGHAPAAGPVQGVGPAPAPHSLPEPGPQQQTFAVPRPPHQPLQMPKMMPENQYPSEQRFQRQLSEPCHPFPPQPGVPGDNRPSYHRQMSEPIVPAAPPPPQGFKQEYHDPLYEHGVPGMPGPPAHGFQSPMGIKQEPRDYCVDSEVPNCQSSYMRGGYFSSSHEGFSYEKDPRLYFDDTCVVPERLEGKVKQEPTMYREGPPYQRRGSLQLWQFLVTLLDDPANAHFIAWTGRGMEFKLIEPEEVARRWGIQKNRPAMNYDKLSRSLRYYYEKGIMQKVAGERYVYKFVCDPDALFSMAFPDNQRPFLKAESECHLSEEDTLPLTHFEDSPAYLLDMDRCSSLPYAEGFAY
# How it was run: as §1
# HSF1 = HSF1 (Homo sapiens, UniProt Q00613 1-529); settings: protein: recombinant; tags: N-terminal GST; chain copies: 3; dsDNA, one strand shown
# Sequence of HSF1 (Q00613 whole entry): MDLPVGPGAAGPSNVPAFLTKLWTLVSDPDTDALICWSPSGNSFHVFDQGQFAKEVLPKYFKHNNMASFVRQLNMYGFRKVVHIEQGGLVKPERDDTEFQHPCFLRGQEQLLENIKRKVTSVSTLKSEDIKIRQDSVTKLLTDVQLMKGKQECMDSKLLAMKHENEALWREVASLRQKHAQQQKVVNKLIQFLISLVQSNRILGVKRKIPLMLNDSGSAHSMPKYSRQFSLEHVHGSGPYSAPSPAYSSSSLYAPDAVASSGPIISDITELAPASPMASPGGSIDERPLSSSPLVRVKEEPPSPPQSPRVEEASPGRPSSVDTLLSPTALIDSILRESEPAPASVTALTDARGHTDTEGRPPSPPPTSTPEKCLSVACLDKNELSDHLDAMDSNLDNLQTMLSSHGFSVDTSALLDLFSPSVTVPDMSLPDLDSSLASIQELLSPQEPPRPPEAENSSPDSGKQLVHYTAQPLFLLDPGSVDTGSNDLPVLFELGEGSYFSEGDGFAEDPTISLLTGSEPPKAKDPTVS
# How it was run: as §1
# SPIC = biological target: T8, SPIC (Homo sapiens, UniProt Q8N5J4 1-248); settings: protein: recombinant; tags: N-terminal GST; dsDNA, one strand shown
# T8 sequence: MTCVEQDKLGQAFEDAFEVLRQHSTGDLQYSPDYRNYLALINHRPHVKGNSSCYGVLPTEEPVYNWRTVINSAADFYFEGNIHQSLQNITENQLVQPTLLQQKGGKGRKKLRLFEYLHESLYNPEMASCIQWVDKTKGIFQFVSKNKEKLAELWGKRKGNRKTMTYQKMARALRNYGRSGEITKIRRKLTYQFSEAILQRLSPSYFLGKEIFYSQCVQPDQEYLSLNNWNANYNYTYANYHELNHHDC
# How it was run: as §1
# ELF4 = ELF4 (Homo sapiens, UniProt Q99607 1-663); settings: protein: recombinant; tags: N-terminal GST; dsDNA, one strand shown
# Sequence of ELF4 (Q99607 whole entry): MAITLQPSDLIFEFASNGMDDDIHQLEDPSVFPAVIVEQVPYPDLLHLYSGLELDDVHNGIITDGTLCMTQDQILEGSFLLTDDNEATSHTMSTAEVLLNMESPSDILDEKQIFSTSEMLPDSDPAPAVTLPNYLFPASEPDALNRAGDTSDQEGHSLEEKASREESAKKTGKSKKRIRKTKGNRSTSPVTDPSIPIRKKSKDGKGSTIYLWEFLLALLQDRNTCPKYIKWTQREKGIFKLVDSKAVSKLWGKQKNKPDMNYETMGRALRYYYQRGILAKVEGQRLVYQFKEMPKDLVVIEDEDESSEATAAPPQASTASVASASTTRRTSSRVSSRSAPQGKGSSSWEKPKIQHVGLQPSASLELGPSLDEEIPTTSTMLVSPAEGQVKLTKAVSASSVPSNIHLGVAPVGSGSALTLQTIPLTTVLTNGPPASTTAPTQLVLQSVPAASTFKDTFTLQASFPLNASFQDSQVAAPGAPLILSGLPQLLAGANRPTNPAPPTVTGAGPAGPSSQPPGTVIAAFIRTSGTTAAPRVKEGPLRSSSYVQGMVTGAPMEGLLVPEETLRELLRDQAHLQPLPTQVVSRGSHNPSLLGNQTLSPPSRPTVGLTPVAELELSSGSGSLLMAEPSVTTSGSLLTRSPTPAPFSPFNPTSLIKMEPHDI
# How it was run: as §1
# ELK4 = biological target: T9, ELK4 (Homo sapiens, UniProt P28324-2 1-405); settings: protein: recombinant; tags: N-terminal GST; dsDNA, one strand shown
# T9 sequence: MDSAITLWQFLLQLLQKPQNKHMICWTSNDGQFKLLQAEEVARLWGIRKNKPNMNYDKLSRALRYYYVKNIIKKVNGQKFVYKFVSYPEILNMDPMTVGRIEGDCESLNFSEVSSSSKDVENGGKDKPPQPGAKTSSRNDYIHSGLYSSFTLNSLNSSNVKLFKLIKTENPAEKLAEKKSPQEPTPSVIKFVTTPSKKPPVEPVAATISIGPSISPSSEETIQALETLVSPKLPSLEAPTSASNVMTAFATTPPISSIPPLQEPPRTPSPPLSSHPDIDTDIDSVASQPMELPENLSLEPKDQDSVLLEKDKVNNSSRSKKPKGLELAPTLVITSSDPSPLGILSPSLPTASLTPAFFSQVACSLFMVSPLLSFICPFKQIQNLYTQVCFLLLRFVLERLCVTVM
# How it was run: as §1
# ETV2 = biological target: T10, ETV2 (Homo sapiens, UniProt O00321 1-342); settings: protein: recombinant; tags: N-terminal GST; dsDNA, one strand shown
# T10 sequence: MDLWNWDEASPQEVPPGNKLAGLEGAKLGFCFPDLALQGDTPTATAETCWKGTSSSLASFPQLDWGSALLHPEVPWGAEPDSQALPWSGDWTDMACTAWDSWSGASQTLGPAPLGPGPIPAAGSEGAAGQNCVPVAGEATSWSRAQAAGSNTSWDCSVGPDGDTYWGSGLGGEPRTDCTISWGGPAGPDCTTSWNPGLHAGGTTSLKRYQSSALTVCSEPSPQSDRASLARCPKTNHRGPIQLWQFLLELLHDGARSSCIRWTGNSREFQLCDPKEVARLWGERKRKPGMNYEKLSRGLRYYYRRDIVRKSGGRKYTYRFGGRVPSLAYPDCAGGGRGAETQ
# How it was run: as §1
# ELF3 = biological target: T11, ELF3 (Homo sapiens, UniProt P78545 1-371); settings: protein: recombinant; tags: N-terminal GST; dsDNA, one strand shown
# T11 sequence: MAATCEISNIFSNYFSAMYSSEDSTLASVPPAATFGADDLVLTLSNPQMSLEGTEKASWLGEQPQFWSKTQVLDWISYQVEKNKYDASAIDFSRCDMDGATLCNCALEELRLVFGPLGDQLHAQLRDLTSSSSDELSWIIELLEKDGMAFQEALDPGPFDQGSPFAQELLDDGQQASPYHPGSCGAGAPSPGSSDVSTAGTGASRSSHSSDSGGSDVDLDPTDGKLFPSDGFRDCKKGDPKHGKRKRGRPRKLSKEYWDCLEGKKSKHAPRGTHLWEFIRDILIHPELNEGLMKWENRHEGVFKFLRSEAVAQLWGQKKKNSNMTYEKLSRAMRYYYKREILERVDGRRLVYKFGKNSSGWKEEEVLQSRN
# How it was run: as §1
# CRX = CRX (Homo sapiens, UniProt O43186 1-299); settings: protein: recombinant; tags: N-terminal GST; dsDNA, one strand shown
# Sequence of CRX (O43186 whole entry): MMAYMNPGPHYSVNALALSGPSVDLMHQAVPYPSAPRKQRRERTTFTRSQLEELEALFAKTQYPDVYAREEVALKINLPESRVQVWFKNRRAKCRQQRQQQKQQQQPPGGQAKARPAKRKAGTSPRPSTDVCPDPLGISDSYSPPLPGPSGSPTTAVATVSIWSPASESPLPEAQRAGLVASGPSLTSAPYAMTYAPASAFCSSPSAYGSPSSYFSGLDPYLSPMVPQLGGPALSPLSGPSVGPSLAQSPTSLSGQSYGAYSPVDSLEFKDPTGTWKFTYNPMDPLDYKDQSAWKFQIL
# How it was run: as §1
# ETV1 = ETV1 (Homo sapiens, UniProt P50549 1-477); settings: protein: recombinant; tags: N-terminal GST; dsDNA, one strand shown
# Sequence of ETV1 (P50549 whole entry): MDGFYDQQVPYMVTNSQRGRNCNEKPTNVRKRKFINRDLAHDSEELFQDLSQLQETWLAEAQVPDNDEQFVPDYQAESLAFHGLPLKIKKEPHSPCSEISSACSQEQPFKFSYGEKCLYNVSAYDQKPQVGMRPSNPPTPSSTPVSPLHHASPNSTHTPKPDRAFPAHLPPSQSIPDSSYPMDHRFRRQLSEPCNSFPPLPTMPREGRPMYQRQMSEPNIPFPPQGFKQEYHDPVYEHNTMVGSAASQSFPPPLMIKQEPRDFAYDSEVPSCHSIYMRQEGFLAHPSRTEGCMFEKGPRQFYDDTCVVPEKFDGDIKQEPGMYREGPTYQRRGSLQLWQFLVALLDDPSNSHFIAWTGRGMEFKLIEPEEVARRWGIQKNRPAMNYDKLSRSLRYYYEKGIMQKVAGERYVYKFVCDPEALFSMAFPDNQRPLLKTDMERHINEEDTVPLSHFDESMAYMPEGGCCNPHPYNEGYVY
# How it was run: as §1
sequence,measurement,setting,value
CGATCT,binding signal,FLI1,"1.37 fold enrichment (6-mer frequency, TF over GST control)"
same,binding signal,ELK1,"1.25 fold enrichment (6-mer frequency, TF over GST control)"
same,binding signal,GABPA,"1.29 fold enrichment (6-mer frequency, TF over GST control)"
same,binding signal,ERG,"1.28 fold enrichment (6-mer frequency, TF over GST control)"
same,binding signal,ELF1,"1.3 fold enrichment (6-mer frequency, TF over GST control)"
same,binding signal,EHF,"1.32 fold enrichment (6-mer frequency, TF over GST control)"
same,binding signal,SPI1,"1.22 fold enrichment (6-mer frequency, TF over GST control)"
same,binding signal,SPIB,"1.3 fold enrichment (6-mer frequency, TF over GST control)"
same,binding signal,ELK3,"1.3 fold enrichment (6-mer frequency, TF over GST control)"
same,binding signal,FEV,"1.32 fold enrichment (6-mer frequency, TF over GST control)"
same,binding signal,ETV5,"1.36 fold enrichment (6-mer frequency, TF over GST control)"
same,binding signal,HSF1,"1.54 fold enrichment (6-mer frequency, TF over GST control)"
same,binding signal,SPIC,"1.46 fold enrichment (6-mer frequency, TF over GST control)"
same,binding signal,ELF4,"1.37 fold enrichment (6-mer frequency, TF over GST control)"
same,binding signal,ELK4,"1.38 fold enrichment (6-mer frequency, TF over GST control)"
same,binding signal,ETV2,"1.27 fold enrichment (6-mer frequency, TF over GST control)"
same,binding signal,ELF3,"1.41 fold enrichment (6-mer frequency, TF over GST control)"
same,binding signal,CRX,"1.52 fold enrichment (6-mer frequency, TF over GST control)"
same,binding signal,ETV1,"1.24 fold enrichment (6-mer frequency, TF over GST control)"
